An excerpt weighted towards active compounds, which were near 5.3% of everything screened.
KDM4E inh – blocks human JMJD2E demethylase activity | Potency, µM (titrated, usually from 57.1 µM), inactives show at the highest dose activity change, negative = inhibition, hits mostly inhibitors | actives 1.6% (n = 230,000) | JMJD2E catalytic domain, FDH-coupled NADH fluorescence (FDH is formaldehyde dehydrogenase) | AID 2147 | B2RXH2; active means well fitted inhibition curve with a large enough effect, not every such curve was filed as active; inconclusive means small, poorly fitted or top-dose-only effect, or another doubt; inactive means no such curve, though single readings can be large or run the other way;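 further: potency means the concentration at half of the fitted maximal effect; 0% = wells with enzyme and -100% = buffer wells without enzyme; nearly all actives have a fitted effect of over 50% in size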
Target sequence (B2RXH2 1-337 limits assumed): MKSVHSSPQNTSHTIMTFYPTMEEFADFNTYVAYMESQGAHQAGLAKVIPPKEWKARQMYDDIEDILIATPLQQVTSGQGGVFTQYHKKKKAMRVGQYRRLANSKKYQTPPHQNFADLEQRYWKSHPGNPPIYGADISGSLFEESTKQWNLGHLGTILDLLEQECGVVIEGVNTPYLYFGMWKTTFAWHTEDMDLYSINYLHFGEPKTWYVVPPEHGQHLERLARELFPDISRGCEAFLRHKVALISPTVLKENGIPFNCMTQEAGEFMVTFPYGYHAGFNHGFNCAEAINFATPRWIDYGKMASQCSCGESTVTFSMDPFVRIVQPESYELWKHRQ
Tau fluor counter – counter-screen for tau fibril formation inhibitors. tau K18 P301L Alexa594 fluorescence, heparin fibrillization. Potency, µM (highest dose often 57.7 µM), inactives show top-dose activity change, negative = decrease. actives 0.93% (n = 280,000). AID 1463; further: potency means the concentration at half of the fitted maximal effect; nearly all actives have a fitted effect of over 55% in size
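Human K18 P301L tau (15 uM unlabeled plus 0.24 uM Alexa 594-labeled, final) in 100 mM sodium acetate pH 7 was mixed with compound and 20 uM heparin and incubated 6 hr at 37 C.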
Tau fibril ThT – tau fibrillization inhibition (ThT binding); recombinant tau K18 P301L, heparin-induced fibrillization, ThT fluorescence; AID 1460; actives 2.1% (n = 270,000); P10636; Potency, µM (titrated, usually from 57.4 µM), for the others: at the top dose activity, negative = inhibition, actives largely listed as inhibitors; further: potency means the concentration at half of the fitted maximal effect; nearly all actives have a fitted effect of over 55% in size
Target sequence (P10636 561-689 P618L limits assumed): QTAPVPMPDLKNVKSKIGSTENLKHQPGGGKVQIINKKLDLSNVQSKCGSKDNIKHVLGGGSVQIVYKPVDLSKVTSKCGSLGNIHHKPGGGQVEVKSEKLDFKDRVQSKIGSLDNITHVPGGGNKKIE
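ThT emission at 510 nm, taken 1 hr after adding 30 uM dye, quantifies aggregates formed when 20 uM heparin acts on human tau K18 P301L for 6 hr at 37 C.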
Coupling enz – inhibits coupling enzyme system, counter-screen for aldolase hits; coupling enzyme system counterscreen, AmpLite Red fluorescence; activity change, negative = inhibition, % at 58.2 µM, hits read low; AID 2472; actives 0.67% (n = 290,000); in the data active means activity change below about -30%
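Activity here indicates interference with the coupling reaction, not aldolase inhibition. Compounds at 57.5 uM final met coupling enzymes for 10 min at RT; substrate and AmpLite Red detection followed, with a 525/598 nm fluorescence read after 20 min.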
Sfp inh – Sfp phosphopantetheinyl transferase inhibition; Biochemical Sfp PPTase activity, qHTS; Q9F4F7; AID 1490; Potency, µM, for the others: largest response in the series, negative = inhibition, usual class: inhibitors; actives 3.5% (n = 310,000);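 further: the enzyme is Sfp with the accession as filed and its product quenches rhodamine fluorescence; potency means the concentration at half of the fitted maximal effect; 0% = enzyme reaction without inhibitor and -100% = no enzyme wells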
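With Hepes-Na pH 7.6 buffer containing 10 mM MgCl2, Sfp (15 nM) modified BHQ-2-YbbR (12.5 uM) using rhodamine-CoA (5 uM). Two reads 30 minutes apart at 525/598 nm yielded each well's rate.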
Tau fibril FP – inhibitors of human tau fibril formation. actives 0.39% (n = 280,000). P10636. K18 P301L tau heparin fibrillization, Alexa594 FP, 6 h. Potency, µM (series often up to 57.7 µM), for inactives: at the highest dose activity, negative = inhibition, actives largely listed as inhibitors; further: potency means the concentration at half of the fitted maximal effect; nearly all actives have a fitted effect of over 55% in size
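Heparin (20 uM) drove fibril formation of recombinant tau K18 P301L, 15 uM unlabeled with 0.24 uM Alexa 594 label, for 6 hr at 37 C in 100 mM sodium acetate pH 7. Fluorescence polarization (555/632 nm) read 1 hr after 30 uM ThT.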
Active calls of the source: *; i = inactive; ? = inconclusive; . = no result given; [ ] = another dose, or the depositor's remark. Unless noted, the call rests on the fitted dose curve; in most records, active means well fitted curve in the direction sought with a large enough effect; inconclusive means small, poorly fitted or top-dose-only effect, or another doubt; inactive means no such curve, though single readings can be large; an effect the other way counts as inactive or inconclusive. Unless noted, on the % scale 0 is the no-effect control and ±100 the full control effect.

SMILES	KDM4E inh	Tau fluor counter	Tau fibril ThT	Coupling enz	Sfp inh	Tau fibril FP
O=C(CNc1ccc2ccccc2c1)N/N=C/c1ccc([N+](=O)[O-])o1	-5.0%	14.1µM*[quencher]	?	1.3	7.3%	2.3%
COc1ccc(-c2nc(CNS(=O)(=O)c3cccc(F)c3)cs2)cc1	.	-23.4%	-13.1%	.	.	-1.7%
O=C(N/N=C\c1ccc([N+](=O)[O-])o1)c1ccc(O)cc1	-5.4%[25.5 µM]	.	.	-0.3	6.8%	.
O=C1C(=O)N(Cc2cccnc2)C(c2ccccn2)/C1=C(/O)c1ccc(F)cc1 (centres undefined)	?	-12.7%	-12.4%	-8.8	89.1µM*	-4.7%
OCc1ccccc1N=c1ssnc1Cl	-11.2%	?	35.5µM*	3.0	8.91µM*	?
Cc1ccc(NC(=O)c2cc3c(=O)n(Cc4cccnc4)ccc3nc2C)cc1F	.	-4.9%	10.4%	.	.	-8.9%
CCOC(=O)c1ccc(NC(=S)Nc2cccc(N)n2)cc1	-10.7%	?	?	-29.9	8.91µM*	-10.6%
CC(C)=CCc1c2c(c3occ(-c4ccc(O)cc4)c(=O)c3c1O)C=CC(C)(C)O2	-10.4%	3.16µM*[quencher]	?	-6.7	0.0%	22.4µM*
COc1cccc(-c2nc(SCC(=O)NCC3CCCO3)c(-c3ccc(F)cc3)[nH]2)c1 (centres undefined)	.	?	-13.5%	.	.	15.9%
Cn1cc(C(=O)N/N=C/C2=C(N3CCOCC3)C(=C\c3ccccc3)/CC2)ccc1=O	-0.3%	-11.5%	?	1.7	-5.8%	15.5%
CCN1C(=O)/C(=C/C=C2\C=CN(CC)c3ccccc32)SC1=S	?	?	2.24µM*	-35.7*	44.7µM*	?
CC(Cc1nnc(N)s1)c1ccccc1 (centres undefined)	.	.	.	0.0	50.1µM*	.
CC(C)(C)c1csc(NC(=O)CSc2nc3ccccc3c(=O)[nH]2)n1	-15.2%	-1.1%	13.5%	-0.3	4.6%	-1.3%
COC(=O)c1cc2oc3ccccc3c2n1Cc1ccccn1	?	-15.3%	-23.3%	-7.2	39.8µM*	2.0%
COC(=O)c1nc2n(n1)C(c1cc(OC)ccc1OC)C(C(=O)Nc1ccc(C)cc1C)=C(C)N2 (centres undefined)	.	-13.5%	-7.5%	.	.	-2.7%
Cc1ccc(S(=O)(=O)/N=C2/NC(=O)/C(=C/c3cc([N+](=O)[O-])ccc3O)S2)cc1	.	.	.	16.6	-57.7%	.
COc1cccc(OCc2cc(/C=N/Nc3ccc(C(=O)O)cc3)ccc2OC)c1	?	11.2µM*[quencher]	?	2.4	-5.4%	4.3%
N#Cc1c(NC(=O)c2ccccc2)sc2c1CCCCC2	?	-10.3%	-6.0%	-3.7	0.9%	-5.1%
O=C(NC(=S)Nc1nc(-c2ccccc2)cs1)c1ccco1	6.9%	-20.9%	-8.1%	-0.3	50.1µM*	9.8%
Cc1ccc(CCC(=O)Nc2ccc(S(N)(=O)=O)cc2)o1	?	-7.0%	-16.3%	-28.9	5.01µM*	-7.8%
COc1cc(OC)cc(C(=O)N2CCN(Cc3cccc(F)c3)CC2)c1	?	-4.3%	0.5%	-0.5	-19.9%	-1.4%
O=[N+]([O-])c1ccc(/C=C2\CCC(C3=CCCC3)=C2N2CCOCC2)cc1	?	?	15.8µM*	4.1	?	?
CCC(C)(C)n1nnnc1CN(Cc1cc2cc(OC)ccc2[nH]c1=O)C1CCCC1	?	-15.8%	?	0.7	11.8%	1.1%
COc1cccc(/C=N/NC(=O)CNC(=O)COc2cccc(C)c2)c1O	2.82µM*	-17.5%	?	7.0	-2.6%	-8.2%
Cc1cc(C)nc(SSc2nc(C)cc(C)n2)n1	.	.	.	0.9	2.24µM*	.
SMILES	KDM4E inh	Tau fluor counter	Tau fibril ThT	Coupling enz	Sfp inh	Tau fibril FP
NC1=NC(=O)/C(=C/c2ccccc2OS(=O)(=O)c2ccccc2)S1	?	12.2%	4.8%	-5.2	-0.3%	?
CCCCC[C@H](O)/C=C/C=C/C/C=C\CCCC(=O)O	-1.2%	3.6%	-3.9%	3.4	-5.1%	8.3%
CCOC(=O)C1CCCN(C2=NC(=O)/C(=C/c3ccc(OC)cc3)S2)C1 (centres undefined)	.	.	.	2.2	6.5%	.
CCCC[n+]1c(C)sc2cc(OC)ccc21	-0.3%	-7.2%	?	1.1	6.31µM*	2.2%
COc1cc2oc(=O)c3c4c(cc5ccc(c1CCN(C)C)c2c53)OCO4	?	-10.7%	-15.1%	-15.3	-17.2%	8.7%
COc1ccc(C(=O)c2coc3c2C(=O)C(=O)c2ccccc2-3)cc1	?	?	2.82µM*	-74.6*	31.6µM*	?
COc1ccc(/C=C/C(=O)c2c(OC)cc(O)cc2OC)cc1	.	.	.	-0.5	-25.4%	.
Cc1ccc(/C=C/c2nc3sc(C(=O)O)c(C)c3c(=O)[nH]2)cc1[N+](=O)[O-]	.	.	.	4.1	79.4µM*	.
Cc1ccc(CNC(=O)CS(=O)(=O)c2cn(CC(=O)N3CCOCC3)c3ccccc23)cc1	.	.	.	.	39.8µM*	.
CNc1ccc(Br)cc(C(=O)/C=C/c2ccc3c(c2)OCO3)c1=O	?	?	12.6µM*	-28.2	17.8µM*	?
CC1=C/C(=N\OS(=O)(=O)c2ccccc2)C(C(C)C)=CC1=O	3.98µM*	-26.2%	10µM*	-70.1*	-28.1%	?
CC[n+]1ccc(/C=C/c2c[nH]c3ccccc23)cc1	.	.	.	-28.6	-15.6%	.
Cc1ccc(C)c(CSc2nnc(-c3ccccn3)n2N)c1	5.0%	3.7%	6.0%	-1.9	11.6%	1.8%
Cc1ccc(N(CC(=O)N/N=C/c2cccs2)S(C)(=O)=O)cc1	11.5%	1.6%	7.3%	-8.2	-0.8%	7.5%
Cc1cc(N2CCN(C)CC2)nc2ccc(NC(=O)Nc3ccccc3)cc12	.	17.8µM*[quencher]	?	.	.	?
COc1ccc(N2C(=O)CC(Sc3nnc(-c4ccccc4)o3)C2=O)cc1 (centres undefined)	1.1%	-15.8%	?	2.2	56.2µM*	?
O=c1cc[nH]c(=S)[nH]1	5.8%	-4.9%	-0.9%	0.4	44.7µM*	0.1%
Cc1ccc(OCCn2c(Br)nc3c2c(=O)n(C)c(=O)n3C)cc1	-7.4%	1.3%	-4.4%	-49.9*	6.9%	5.8%
COC(=O)[C@H](C)NC(=O)C/C=C\[C@@H](C)CO	.	-1.3%[11.6 µM]	-1.7%[11.5 µM]	1.8	2.8%	-3.3%[11.6 µM]
O=C(NC1CCCCC1)c1cc(Nc2cccc(C(F)(F)F)c2)nc2ccccc12	.	-24.3%	8.0%	.	.	?
CC(C)N1CCC2(CC1)C(C#N)=C(N)NC(S)=C2C#N	?	?	20µM*	-6.5	-9.2%	?

Source: PubChem BioAssay
